Laboratory results: PubChem BioAssay (EPA / NIEHS)
Records with an inconclusive call do not appear. Activity calls are given as the source filed them. Rule for the calls, unless noted: active = hit-call score of the fitted dose curve at least 0.9, where 1 is the maximum; inactive = score below 0.9.

Experiments:
[1] = target: Glucocorticoid receptor (Homo sapiens) (UniProt P04150); test: ATG_GR_TRANS: Attagene TRANS-FACTORIAL HepG2 Assay for human Glucocorticoid Receptor (GR) (AID 2282978; active = hit-call score of the fitted dose curve at least 0.9, where 1 is the maximum;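 note: activators score as hits since higher reporter transcript over DMSO is fitted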); settings: HepG2 Attagene TRANS GR reporter, mRNA transcription
Chain of Glucocorticoid receptor (Homo sapiens) (P04150 whole entry, looked up, the tested form may be a part): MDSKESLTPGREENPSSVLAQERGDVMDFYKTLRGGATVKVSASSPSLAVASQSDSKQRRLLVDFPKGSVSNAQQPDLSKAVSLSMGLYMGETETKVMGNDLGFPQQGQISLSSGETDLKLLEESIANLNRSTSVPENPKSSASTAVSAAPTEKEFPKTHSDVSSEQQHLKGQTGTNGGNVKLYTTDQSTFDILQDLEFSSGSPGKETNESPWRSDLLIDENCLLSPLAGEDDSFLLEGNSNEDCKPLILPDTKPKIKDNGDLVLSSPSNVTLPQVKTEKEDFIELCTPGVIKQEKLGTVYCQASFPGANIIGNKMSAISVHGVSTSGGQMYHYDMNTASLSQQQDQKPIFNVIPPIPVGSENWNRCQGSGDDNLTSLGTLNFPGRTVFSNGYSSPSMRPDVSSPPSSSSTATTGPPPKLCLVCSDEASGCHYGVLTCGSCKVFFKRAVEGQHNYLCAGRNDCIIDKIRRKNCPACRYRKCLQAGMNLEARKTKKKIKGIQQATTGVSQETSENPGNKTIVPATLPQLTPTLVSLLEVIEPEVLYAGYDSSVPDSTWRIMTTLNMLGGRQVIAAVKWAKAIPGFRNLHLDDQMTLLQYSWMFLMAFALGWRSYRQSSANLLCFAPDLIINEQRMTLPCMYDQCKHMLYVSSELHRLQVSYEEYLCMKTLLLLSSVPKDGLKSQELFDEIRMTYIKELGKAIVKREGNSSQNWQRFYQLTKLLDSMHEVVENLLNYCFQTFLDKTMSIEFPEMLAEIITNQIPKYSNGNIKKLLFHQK
Procedure, shortened: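 HepG2 cells transiently transfected with multiplexed reporter units in which chimeric NR-GAL4 proteins drive GAL4-UAS reporters; 24 h compound exposure. Reporter mRNA measured by RT-PCR, 6-FAM labelling, HpaI digestion and capillary electrophoresis; gain-of-signal fitted versus DMSO.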

[2] = target: Nuclear receptor subfamily 4 group A member 2 (Homo sapiens) (UniProt P43354); test: ATG_NURR1_TRANS: Attagene TRANS-FACTORIAL HepG2 Assay for human Nuclear Receptor Related Protein 1 (NURR1) (AID 2282985; active = hit-call score of the fitted dose curve at least 0.9, where 1 is the maximum); settings: HepG2 Attagene TRANS reporter, mRNA readout
Chain of Nuclear receptor subfamily 4 group A member 2 (Homo sapiens) (P43354 whole entry, looked up, the tested form may be a part): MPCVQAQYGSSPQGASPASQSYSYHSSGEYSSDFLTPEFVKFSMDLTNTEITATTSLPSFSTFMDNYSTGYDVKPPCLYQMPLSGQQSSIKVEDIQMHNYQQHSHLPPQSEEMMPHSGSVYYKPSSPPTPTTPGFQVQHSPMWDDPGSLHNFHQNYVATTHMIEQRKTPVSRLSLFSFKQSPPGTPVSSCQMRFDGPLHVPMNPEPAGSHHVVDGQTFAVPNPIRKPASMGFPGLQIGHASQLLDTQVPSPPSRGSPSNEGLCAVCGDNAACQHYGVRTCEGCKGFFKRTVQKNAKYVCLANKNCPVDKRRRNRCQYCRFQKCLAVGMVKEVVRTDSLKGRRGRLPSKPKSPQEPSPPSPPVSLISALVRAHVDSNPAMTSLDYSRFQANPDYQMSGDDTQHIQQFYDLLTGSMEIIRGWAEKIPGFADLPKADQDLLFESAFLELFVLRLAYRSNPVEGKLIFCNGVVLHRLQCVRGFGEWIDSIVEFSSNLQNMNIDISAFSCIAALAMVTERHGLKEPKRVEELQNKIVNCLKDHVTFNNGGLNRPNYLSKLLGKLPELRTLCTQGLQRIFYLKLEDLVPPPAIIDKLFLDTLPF
Procedure, shortened: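 Reporter transcript induction, measured by RT-PCR with fluorescent labelling, HpaI digestion and capillary electrophoresis, after 24 hr dosing of human HepG2 cells transiently expressing an exogenous NR-Gal4 fusion with GAL4-UAS-driven reporters; DMSO as baseline.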

[3] = target: Nuclear respiratory factor 1 (Homo sapiens) (UniProt Q16656); test: ATG_NRF1_CIS: Attagene CIS-FACTORIAL HepG2 Assay for human Nuclear Respiratory Factor 1 (NRF1) Orphan Gene (AID 2282987); settings: HepG2 NRF1 cis-element reporter, Attagene multiplex; actives raise or lower the signal
Chain of Nuclear respiratory factor 1 (Homo sapiens) (Q16656 whole entry, looked up): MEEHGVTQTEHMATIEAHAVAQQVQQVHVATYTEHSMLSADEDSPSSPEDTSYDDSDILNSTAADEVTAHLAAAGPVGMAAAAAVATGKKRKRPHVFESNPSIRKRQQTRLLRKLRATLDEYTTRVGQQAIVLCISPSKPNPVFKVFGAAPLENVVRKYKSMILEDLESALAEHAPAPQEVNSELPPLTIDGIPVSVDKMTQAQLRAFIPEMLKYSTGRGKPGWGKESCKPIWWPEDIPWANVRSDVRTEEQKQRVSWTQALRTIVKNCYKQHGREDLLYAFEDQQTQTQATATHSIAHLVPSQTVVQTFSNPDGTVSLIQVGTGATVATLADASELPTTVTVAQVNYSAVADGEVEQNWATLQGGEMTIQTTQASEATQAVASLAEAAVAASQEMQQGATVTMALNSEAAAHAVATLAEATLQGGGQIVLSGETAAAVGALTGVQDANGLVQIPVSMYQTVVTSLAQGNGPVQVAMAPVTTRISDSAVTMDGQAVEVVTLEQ
Procedure, shortened: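 HepG2 cells transiently transfected with multiple reporter transcription units under cis-regulatory promoter control, so endogenous transcription-factor activity is read. After 24 h compound exposure, reporter mRNA quantified by RT-PCR, fluorescent labelling, HpaI digestion and capillary electrophoresis; bidirectional fitting versus DMSO.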

[4] = ATG_NFI_CIS: Attagene CIS-FACTORIAL HepG2 Assay for human Nuclear Factor I (NFI) (AID 2282989); settings: HepG2 cis-regulatory reporter, NFI response element transcription; actives raise or lower the signal
Procedure, shortened: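 Reporter transcripts were measured by RT-PCR with fluorescent primer extension and capillary electrophoresis 24 h post-treatment. HepG2 cells carried transiently transfected cis-regulated reporter constructs reporting endogenous factor activity; gain or loss fitted against DMSO baseline.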

[5] = target: Myc proto-oncogene protein (Homo sapiens) (UniProt P01106); test: ATG_Myc_CIS: Attagene CIS-FACTORIAL HepG2 Assay for human Myelocytomatosis (Myc) Proto-Oncogene Transcription Factor (AID 2282990); settings: HepG2, Attagene cis-reporter transcription factor activity; actives raise or lower the signal
Chain of Myc proto-oncogene protein (Homo sapiens) (P01106 whole entry, looked up, the tested form may be a part): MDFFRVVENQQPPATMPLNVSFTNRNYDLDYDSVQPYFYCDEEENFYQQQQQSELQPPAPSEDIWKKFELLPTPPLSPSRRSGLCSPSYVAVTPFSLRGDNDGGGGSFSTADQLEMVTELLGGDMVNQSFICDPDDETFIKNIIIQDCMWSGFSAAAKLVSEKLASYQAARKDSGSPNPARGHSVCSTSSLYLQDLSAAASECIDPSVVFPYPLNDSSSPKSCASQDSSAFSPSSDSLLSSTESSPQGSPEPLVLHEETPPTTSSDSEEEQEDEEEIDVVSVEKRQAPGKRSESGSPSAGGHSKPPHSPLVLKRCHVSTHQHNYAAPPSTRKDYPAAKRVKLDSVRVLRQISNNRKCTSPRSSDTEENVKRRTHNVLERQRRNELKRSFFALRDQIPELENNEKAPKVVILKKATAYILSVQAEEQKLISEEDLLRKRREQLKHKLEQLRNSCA
Procedure, shortened: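 After 24 h chemical treatment of HepG2 cells carrying multiplexed cis-regulated reporter constructs, reporter transcripts quantified by RT-PCR and capillary electrophoresis of fluorescent fragments. Gain or loss fitted against DMSO baseline.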

[6] = ATG_NRF2_ARE_CIS: Attagene CIS-FACTORIAL HepG2 Assay for human Nuclear Factor Erythroid 2 Related Factor 2 (NFR2) response to Antioxidant Response Elements (ARE) (AID 2282992); settings: HepG2 Attagene ARE/NRF2 reporter, transcription factor activity; actives raise or lower the signal;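 for AC50: reporter mRNA level measured by RT-PCR and capillary electrophoresis fluorescence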
Procedure, shortened: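 Fluorescence intensity of reporter-specific cDNA fragments, separated by capillary electrophoresis, reflects mRNA induction in transfected HepG2 cells at 24 h. Activity is fitted bidirectionally, DMSO serving as baseline.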

[7] = ATG_Oct_MLP_CIS: Attagene CIS-FACTORIAL HepG2 Assay for human Octamer-Binding Transcription Factor (Oct) (AID 2282993); settings: HepG2 Attagene cis-factorial Oct reporter, mRNA; actives raise or lower the signal
Procedure, shortened: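 Readout is reporter transcript level from RT-PCR with fluorescent primer extension and capillary electrophoresis, fitted in both directions against DMSO. Transfected HepG2 reporter units report endogenous factor activity after 24 h dosing.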

[8] = target: Cellular tumor antigen p53 (Homo sapiens) (UniProt P04637); test: ATG_p53_CIS: Attagene CIS-FACTORIAL HepG2 Assay for human p53 Transcription Factor (AID 2282994); settings: HepG2 p53 cis-element reporter, Attagene mRNA; actives raise or lower the signal
Chain of Cellular tumor antigen p53 (Homo sapiens) (P04637 whole entry, looked up): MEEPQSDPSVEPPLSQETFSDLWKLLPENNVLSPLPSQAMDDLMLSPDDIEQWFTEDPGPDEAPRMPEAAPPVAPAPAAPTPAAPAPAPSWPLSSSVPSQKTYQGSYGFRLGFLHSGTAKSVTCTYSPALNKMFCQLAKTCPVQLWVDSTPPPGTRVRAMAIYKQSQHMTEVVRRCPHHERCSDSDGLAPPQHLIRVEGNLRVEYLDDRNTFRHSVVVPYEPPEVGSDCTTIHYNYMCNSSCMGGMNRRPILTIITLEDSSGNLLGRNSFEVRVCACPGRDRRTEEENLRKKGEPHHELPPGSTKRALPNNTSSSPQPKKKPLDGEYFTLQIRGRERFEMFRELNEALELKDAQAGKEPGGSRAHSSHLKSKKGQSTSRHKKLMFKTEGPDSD
Procedure, shortened: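 Transiently transfected HepG2 (multiple cis reporter transcription units); exposure 24 h; reporter RNA via RT-PCR, 6-FAM extension, 2 h HpaI digest at 37 C, CE detection; DMSO baseline.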

[9] = BSK_3C_TissueFactor: BioMAP Diversity Plus: 3C Assay for Tissue Factor Biomarker Activity (AID 2282997); settings: BioMAP 3C HUVEC, tissue factor biomarker readout; actives raise or lower the signal
Procedure, shortened: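 In this endothelial system, HUVEC are treated for 24 h and Tissue Factor is assessed by ELISA, normalised to DMSO.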

[10] = BSK_3C_uPAR: BioMAP Diversity Plus: 3C Assay for Urokinase-type plasminogen activator receptor (uPAR) Biomarker Activity (AID 2282998); settings: BioMAP 3C HUVEC, uPAR biomarker ELISA; actives raise or lower the signal
Procedure, shortened: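 Cell-surface uPAR on HUVEC (3C system) read by ELISA at 24 h post-treatment, with DMSO as baseline and fitting in both directions. Parallel cultures stained with SRB to flag overt cytotoxicity.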

[11] = BSK_3C_VCAM1: BioMAP Diversity Plus: 3C Assay for Vascular cell adhesion molecule 1 (VCAM1) Biomarker Activity (AID 2282999); settings: BioMAP 3C HUVEC, VCAM1 ELISA, cytokine-stimulated; actives raise or lower the signal
Procedure, shortened: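 Activity fitted in both directions relative to DMSO, with ELISA measurement of the surface marker on primary HUVEC (3C) at 24 h post-treatment; parallel SRB staining (0.1% SRB, TCA-fixed, 560 nm) flagged overt cytotoxicity.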

[12] = BSK_4H_Eotaxin3: BioMAP Diversity Plus: 4H Assay for Eotaxin 3 Biomarker Activity (AID 2283000); settings: primary human endothelial cells (HUVEC); actives raise or lower the signal;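 note: CCL26 protein level quantified by ELISA in parallel with SRB cytotoxicity check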
Procedure, shortened: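 ELISA quantitation of CCL26 (Eotaxin-3) protein from chemically dosed human vascular endothelial cells at 24 h; increases and decreases both scored relative to DMSO-treated baseline.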

[13] = target: Hepatocyte nuclear factor 4-alpha (Homo sapiens) (UniProt P41235); test: ATG_HNF4a_TRANS: Attagene TRANS-FACTORIAL HepG2 Assay for human Hepatocyte Nuclear Factor 4 alpha (HNF4a) (AID 2282982; active = hit-call score of the fitted dose curve at least 0.9, where 1 is the maximum); settings: HepG2 HNF4a transactivation reporter, mRNA readout
Chain of Hepatocyte nuclear factor 4-alpha (Homo sapiens) (P41235 whole entry, looked up, the tested form may be a part): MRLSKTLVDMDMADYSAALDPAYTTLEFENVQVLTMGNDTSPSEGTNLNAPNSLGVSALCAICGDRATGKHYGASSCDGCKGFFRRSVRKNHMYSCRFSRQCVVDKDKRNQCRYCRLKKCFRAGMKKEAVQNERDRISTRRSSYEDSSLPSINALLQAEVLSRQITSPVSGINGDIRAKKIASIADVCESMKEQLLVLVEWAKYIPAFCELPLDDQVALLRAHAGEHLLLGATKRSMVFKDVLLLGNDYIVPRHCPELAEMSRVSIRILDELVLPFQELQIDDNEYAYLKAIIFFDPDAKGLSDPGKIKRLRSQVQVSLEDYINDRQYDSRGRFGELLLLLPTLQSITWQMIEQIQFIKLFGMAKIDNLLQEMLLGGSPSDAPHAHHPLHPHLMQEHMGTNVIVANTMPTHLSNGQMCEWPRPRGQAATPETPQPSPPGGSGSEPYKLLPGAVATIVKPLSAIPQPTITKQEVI
Procedure, shortened: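 Activity of an exogenous HNF4a–Gal4 fusion scored as induced GAL4-UAS reporter transcripts after 24 h chemical exposure of transfected human HepG2 cells. Read-out via RT-PCR with 6-FAM labelling and capillary electrophoresis; rise over DMSO baseline.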

[14] = ATG_M_06_TRANS: Attagene TRANS-FACTORIAL HepG2 Assay for M06 Transcription Factor (Internal Marker) (AID 2282983; active = hit-call score of the fitted dose curve at least 0.9, where 1 is the maximum); settings: HepG2 Attagene TRANS M06 internal marker reporter
Procedure, shortened: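 Multi-reporter-transfected HepG2, 24 h treatment; reporter transcripts quantified via RT-PCR, primer-extension labelling and CE. DMSO-normalized gain-of-signal fit.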

[15] = ATG_M_32_TRANS: Attagene TRANS-FACTORIAL HepG2 Assay for M32 Transcription Factor (Internal Marker) (AID 2282984; active = hit-call score of the fitted dose curve at least 0.9, where 1 is the maximum;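 note: transcript level of a background control reporter unit measured by RT-PCR and capillary electrophoresis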); settings: HepG2 Attagene TRANS M32 internal marker reporter
Procedure, shortened: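 Internal background reporter in transfected HepG2: after 24 h chemical exposure, RNA reverse-transcribed, reporter cDNA amplified, fluorescently labelled and HpaI-cut, then sized by capillary electrophoresis. Gain of signal fitted against DMSO control.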

[16] = target: Transcriptional activator Myb (Homo sapiens) (UniProt P10242); test: ATG_Myb_CIS: Attagene CIS-FACTORIAL HepG2 Assay for human Myeloblastosis (Myb) Proto-Oncogene Transcription Factor (AID 2282986); settings: HepG2 Attagene CIS-FACTORIAL Myb reporter transcription; actives raise or lower the signal
Chain of Transcriptional activator Myb (Homo sapiens) (P10242 whole entry, looked up): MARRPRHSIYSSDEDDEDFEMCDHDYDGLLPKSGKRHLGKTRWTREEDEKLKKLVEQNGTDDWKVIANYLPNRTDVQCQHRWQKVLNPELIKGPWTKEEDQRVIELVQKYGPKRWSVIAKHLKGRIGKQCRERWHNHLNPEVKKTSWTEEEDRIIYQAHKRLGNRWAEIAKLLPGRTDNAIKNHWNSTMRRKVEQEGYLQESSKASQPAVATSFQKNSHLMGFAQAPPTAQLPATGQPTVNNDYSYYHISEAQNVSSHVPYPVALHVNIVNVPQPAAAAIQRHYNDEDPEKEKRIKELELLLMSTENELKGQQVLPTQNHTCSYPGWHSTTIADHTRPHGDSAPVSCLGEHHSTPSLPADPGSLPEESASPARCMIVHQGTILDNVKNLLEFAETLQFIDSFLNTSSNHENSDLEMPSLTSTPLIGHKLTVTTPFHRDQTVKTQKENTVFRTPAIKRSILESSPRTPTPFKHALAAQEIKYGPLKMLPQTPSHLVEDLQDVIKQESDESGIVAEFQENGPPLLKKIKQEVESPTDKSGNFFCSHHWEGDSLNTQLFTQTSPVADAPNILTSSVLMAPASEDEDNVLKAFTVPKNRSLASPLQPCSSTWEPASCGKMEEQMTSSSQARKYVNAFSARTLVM
Procedure, shortened: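 HepG2 cells were transiently transfected with cis-regulated multiple reporter transcription units reflecting endogenous Myb activity, then exposed to compound for 24 hours. Reporter mRNA was measured by RT-PCR with capillary electrophoresis; bidirectional fitting versus DMSO baseline.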

[17] = ATG_NF_kB_CIS: Attagene CIS-FACTORIAL HepG2 Assay for human Nuclear Factor Kappa B (NF-kB) (AID 2282991); settings: HepG2 Attagene cis-factorial NF-kB reporter mRNA; actives raise or lower the signal
Procedure, shortened: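 HepG2 cells transiently transfected with multiplexed cis-element reporter units measuring endogenous transcription factor activity; reporter mRNA read 24 h after dosing by RT-PCR, fluorescent labelling, HpaI digestion and capillary electrophoresis. Bidirectional fit against DMSO baseline.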

[18] = target: Oxysterols receptor LXR-beta (Homo sapiens) (UniProt P55055); test: ATG_LXRb_TRANS: Attagene TRANS-FACTORIAL HepG2 Assay for human Liver X Receptor beta (LXRb) (AID 2282981; active = hit-call score of the fitted dose curve at least 0.9, where 1 is the maximum); settings: HepG2 Attagene TRANS GAL4-LXRb reporter, mRNA
Chain of Oxysterols receptor LXR-beta (Homo sapiens) (P55055 whole entry, looked up, the tested form may be a part): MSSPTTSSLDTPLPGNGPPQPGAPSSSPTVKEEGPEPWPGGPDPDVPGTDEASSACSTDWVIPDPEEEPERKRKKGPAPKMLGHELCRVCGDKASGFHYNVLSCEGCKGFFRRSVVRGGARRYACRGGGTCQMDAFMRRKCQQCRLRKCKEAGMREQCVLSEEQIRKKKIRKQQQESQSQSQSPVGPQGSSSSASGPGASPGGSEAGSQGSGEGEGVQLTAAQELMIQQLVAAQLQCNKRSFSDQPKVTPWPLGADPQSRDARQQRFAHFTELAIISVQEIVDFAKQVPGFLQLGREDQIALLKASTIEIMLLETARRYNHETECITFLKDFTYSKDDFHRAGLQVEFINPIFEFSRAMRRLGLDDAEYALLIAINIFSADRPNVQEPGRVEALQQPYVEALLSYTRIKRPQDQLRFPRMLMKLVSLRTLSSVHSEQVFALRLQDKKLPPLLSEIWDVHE
Procedure, shortened: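 After 24 h chemical treatment of transfected HepG2 cells carrying exogenous NR-Gal4 chimeras, reporter mRNA was quantified by fluorescent RT-PCR and capillary electrophoresis; activity taken as increase over DMSO controls.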

Measured: AC50

O=C(O)c1cn(-c2ccc(F)cc2)c2cc(N3CCNCC3)c(F)cc2c1=O
inactive: [1] | [2] | [3] | [4] | [5] | [6] | [7] | [8] | [9] | [10] | [11] | [12]

O=S(=O)(O)c1ccc(O)c2ncccc12
inactive: [1] | [13] | [14] | [15] | [2] | [16] | [3] | [4] | [5] | [17] | [6] | [7]

COc1cc(C)cc(O)c1
inactive: [1] | [18] | [15] | [16] | [3] | [5] | [17] | [6] | [7]

CN(C)c1ccc(O)c2c1C[C@H]1C[C@H]3[C@H](N(C)C)C(=O)C(C(N)=O)=C(O)[C@@]3(O)C(=O)C1=C2O
inactive: [1] | [18] | [2] | [16] | [3] | [5] | [17] | [6] | [7]

Clc1ccc(Cl)c(Cl)c1Cl
inactive: [1] | [15] | [2] | [16] | [3] | [4] | [5] | [17] | [6] | [7] | [8]

CCCCc1ccc(N)cc1
inactive: [1] | [13] | [14] | [15] | [2] | [16] | [3] | [4] | [5] | [17] | [7] | [8]
active: [6] 27.2 µM

O=C(Oc1ccccc1)c1ccc(O)cc1
inactive: [1] | [14] | [15] | [16] | [3] | [4] | [5] | [6] | [8]

CC(C=O)Cc1ccc(C(C)C)cc1 (stereo not given)
inactive: [1] | [13] | [14] | [15] | [2] | [16] | [3] | [4] | [5] | [17] | [6] | [7] | [8]

CC(C)C[C@H]1C(=O)N2CCC[C@H]2[C@]2(O)O[C@](NC(=O)[C@@H]3C=C4c5cccc6[nH]c(Br)c(c56)C[C@H]4N(C)C3)(C(C)C)C(=O)N12
inactive: [1] | [15] | [16] | [5] | [7]
active: [2] 5.67 µM | [3] 3.24 µM | [4] 3.81 µM | [6] 3.7 µM

Cc1ccc2n[nH]nc2c1
inactive: [1] | [14] | [15] | [16] | [3] | [4] | [5] | [17] | [6] | [7] | [8] | [9] | [10] | [11] | [12]

COC(=O)Cc1cccc2ccccc12
inactive: [1] | [14] | [3] | [4] | [5] | [17] | [6] | [8]
